Where a name gives a salt, the structure may show the parent alone. A number with no mark means an inactive call.
system: primary human hepatic stellate cells (donor 1); test: COL1A1 mRNA fold change vs DMSO (normalised to PSMB2); higher = more COL1A1 expression, active = hit call of the paper; details: 48 h
Experimental: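 Secondary qRT-PCR screen in primary human HSCs (donor 1), 384-well plates, with compounds dispensed in quadruplicate and incubated for 48 h. Cells-to-CT lysates were used for multiplexed TaqMan qPCR of ACTA2 or COL1A1 with PSMB2 as reference. Fold changes versus DMSO come from a linear model (Ct_gene ~ Ct_PSMB2 + plate + chemical). A hit is defined as COL1A1 and ACTA2 FC <0.5 (FDR <0.05) with PSMB2 between 0.2 and 2.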

SMILES | COL1A1 mRNA fold change
C[C@H](N)Cn1ccc2cc(F)c(Cl)cc21 [Ro 60-0175 fumarate] (33.3333 µM) | 2.21
CC[C@H]1CN2CCc3cc(OC)c(OC)cc3[C@@H]2C[C@@H]1C[C@H]1NCCc2cc(OC)c(OC)cc21 [Emetine] (12.0333 µM) | 0.216 (active)
CCN1CCN(C(=O)Cc2ccc(Nc3ncc(F)c(Nc4ccc(C(=O)Nc5ccccc5Cl)cc4)n3)cc2)CC1 [Aurora A Inhibitor I] (33.3333 µM) | 0.0414
O=[N+]([O-])/C=C/c1ccc2c(c1)OCO2 (3.7 µM) | 0.638
Fc1cc(F)c2c(c1)[C@H]1C=CC[C@H]1C(c1cccnc1)N2 (some centres not stated) [Golgicide A] (33.3333 µM) | 0.111 (active)
O=c1[nH]c2ccccc2n1C1CCN(CCCC(c2ccc(F)cc2)c2ccc(F)cc2)CC1 [Pimozide] (33.3333 µM) | 0.027
O=C1/C(=C/c2ccccc2)C[C@@]2(O)[C@H]3Cc4ccc(O)c5c4[C@@]2(CCN3CC2CC2)[C@H]1O5 [BNTX maleate] (33.3333 µM) | 0.233
CN[C@@H]1C[C@H]2O[C@@](C)([C@@H]1OC)n1c3ccccc3c3c4c(c5c6ccccc6n2c5c31)C(=O)NC4 [staurosporine] (35.6667 µM) | 0.11
CC1=C(O)C(=O)C=C2C1=CC=C1[C@@]2(C)CC[C@@]2(C)[C@@H]3C[C@](C)(C(=O)O)CC[C@]3(C)CC[C@]12C [Celastrol] (3.33333 µM) | 1.09
COc1ccc2[nH]cc(C3=CCNCC3)c2c1 (33.3333 µM) | 2.45
CN(C(=O)Cc1ccc(Cl)c(Cl)c1)[C@H](CN1CCCC1)c1ccccc1 [ICI-199,441 hydrochloride] (33.3333 µM) | 0.743
COc1ccc2c(c[n+](C)c3c4cc5c(cc4ccc23)OCO5)c1OC (6.66667 µM) | 0.204
CC1=C(CC/C(C)=C/CCC2=CC[C@H](C3=CC(=O)O[C@H]3O)O[C@H]2O)C(C)(C)CCC1 [Manoalide] (40 µM) | 0.236 (active)
C[C@@H]1O[C@@H](O[C@H]2C[C@@H](O)[C@]3(CO)[C@H]4[C@H](O)C[C@]5(C)[C@@H](C6=CC(=O)OC6)CC[C@]5(O)[C@@H]4CC[C@]3(O)C2)[C@H](O)[C@H](O)[C@H]1O [Ouabain] (33.3333 µM) | 0.0962 (active)
CCCCCCCCCCCCCC(=O)O[C@@H]1[C@@H](C)[C@@]2(O)[C@@H](C=C(CO)C[C@]3(O)C(=O)C(C)=C[C@@H]23)[C@@H]2C(C)(C)[C@]12OC(C)=O [Phorbol 12-myristate 13-acetate] (27.0333 µM) | 0.71
CC1=NCCc2c1[nH]c1cc(O)ccc21 [Harmalol hydrochloride dihydrate] (24.4333 µM) | 1.24
CC(C(=O)OC1CC2CCC(C1)N2C)c1ccc(Br)cc1 (configuration not stated) [PG-9 maleate] (33.3333 µM) | 0.598
CCN(CC)CCO[C@H]1CC[C@@]2(C)C(=CC[C@@H]3[C@@H]2CC[C@]2(C)C(=O)CC[C@@H]32)C1 (33.3333 µM) | 0.921
CN1[C@@H]2CC[C@H]1C[C@@H](OC(c1ccc(F)cc1)c1ccc(F)cc1)C2 [3 α-Bis-(4-fluorophenyl) methoxytropane hydrochloride] (33.3333 µM) | 1.54
C[C@]12CC[C@H](O)C[C@H]1CC[C@@H]1[C@@H]2CC[C@]2(C)[C@@H](C3=CC(=O)OC3)CC[C@]12O [Digitoxigenin] (33.3333 µM) | 0.099 (active)
O=C1C2CCN(CC2)C1(CO)CO (90 µM) | 1.07
CO[C@H]1CC[C@@H](O[C@H]2C[C@H]([C@]3(C)CC[C@]4(C[C@H](O)[C@@H](C)[C@@H]([C@@H](C)/C=C(\C)C(=O)[C@H](C)C[C@H](C)C(=O)O)O4)O3)O[C@]3(O[C@@H]([C@H]4O[C@@](O)(CO)[C@H](C)C[C@@H]4C)C[C@@H]3C)[C@@H]2C)O[C@@H]1C [Nanchangmycin] (11.1 µM) | 0.223 (active)
